Data on nine compounds can be found in PubChem BioAssay (NCI).

The nature of test [1]: NCI Yeast Anticancer Drug Screen. Data for the rad50 strain (AID 155).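 Also: 0% = growth of vehicle-only cultures of the same strain.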 To be noted: S. cerevisiae rad50 strain growth inhibition, active compounds read high. The gist of the method:
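Readout: growth inhibition relative to vehicle-treated cultures. Compound exposure was carried out in a genetically defined yeast strain deficient in DNA damage repair.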

Test [2] in a line: NCI Yeast Anticancer Drug Screen. Data for the mec2-1 strain (AID 157). To be noted: S. cerevisiae mec2-1 strain, active compounds read high. The gist of the method: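 Mutant yeast (mec2-1) grown with compound; growth inhibition relative to vehicle control reported.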
Test [3] can be described thus: NCI Yeast Anticancer Drug Screen. Data for the sgs1 mgt1 strain (AID 161).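 Also: 0% = growth of cultures given vehicle only.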 To be noted: S. cerevisiae sgs1 mgt1 strain, active compounds read high. Put shortly: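 Growth of a repair-deficient yeast mutant was monitored after compound treatment and expressed as inhibition relative to vehicle-treated cultures.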
Test [4] in a line: NCI Yeast Anticancer Drug Screen. Data for the cln2 rad14 strain (AID 165).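 Also: 0% = growth equal to vehicle treated cultures.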 To be noted: S. cerevisiae cln2 rad14 strain, active compounds read high. The gist of the method:
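Readout is yeast growth inhibition versus vehicle-treated controls, using a strain with cln2 and rad14 alterations exposed to compound.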

A short description of test [5]: NCI Yeast Anticancer Drug Screen. Data for the bub3 strain (AID 167). To be noted: S. cerevisiae bub3 mutant strain, active compounds read high. The gist of the method:
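Readout: yeast growth inhibition, expressed relative to vehicle-only wells. The test organism is a mutant strain from a panel with lesions in DNA repair or checkpoint genes.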

Test [6] can be described thus: NCI Yeast Anticancer Drug Screen. Data for the mlh1 rad18 strain (AID 175). To be noted: S. cerevisiae mlh1 rad18 strain growth inhibition, active compounds read high. Put shortly:
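Genetically defined yeast (DNA repair-deficient) exposed to compounds; growth inhibition determined relative to vehicle.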

[7] abbreviates: at 5.0 µM (retest, dose inferred, filed as 0.5).
Setting [8] is: at 50.0 µM (retest, dose inferred, filed as 5.0).

This is part of a sample that, as a whole, favours compounds with a hit. Of some 79,000 tested, about 15% had one in any assay. Unmarked numbers belong to inactive results. Active and inactive are the calls of the source. Rule as the data show it: active = growth inhibition above about 70%; inactive = the rest.

Take `COc1ccc2cc(C(=O)CCCC(C)C(=O)O)ccc2c1` (configuration not stated): the growth inhibition is 0% in test [1] (setting [7]); -9% in test [1] (setting [8]); 74.6% (active) in test [1] (at 50.0 µM); -9% in test [2] (setting [7]); -11% in test [2] (setting [8]); -7.85% in test [2] (at 50.0 µM). The growth inhibition in test [3] (setting [7]) is 0%; in test [3] (setting [8]), 38%; in test [3] (at 50.0 µM), 2.85%; in test [4] (setting [7]), -3%; in test [4] (setting [8]), -22%; in test [4] (at 50.0 µM) it was -48%. For the same compound, the growth inhibition in test [5] (setting [7]) is -4%; in test [5] (setting [8]), -9%; in test [5] (at 50.0 µM), 3.55%; in test [6] (setting [7]), -12%; in test [6] (setting [8]), -4%; in test [6] (at 50.0 µM) it was 2.95%.
On to `S=c1[nH]c2ccc(Br)cc2c(=S)n1-c1ccccc1`, for which the growth inhibition in test [1] (setting [7]) was -1%; in test [1] (setting [8]), 19%; in test [1] (at 50.0 µM), 90.5% (active); in test [2] (setting [7]), 1%; in test [2] (setting [8]) it was 5%; in test [2] (at 50.0 µM), 91.2% (active). The growth inhibition in test [3] (setting [7]) is 0%; in test [3] (setting [8]) it was 24%; in test [3] (at 50.0 µM), 89.5% (active); in test [4] (setting [7]), -1%; in test [4] (setting [8]), 4%; in test [4] (at 50.0 µM), 88% (active). Also, the growth inhibition in test [5] (setting [7]) is -9%; in test [5] (setting [8]) it was 14%; in test [5] (at 50.0 µM), 89.4% (active); in test [6] (setting [7]), -29%; in test [6] (setting [8]), 5%; in test [6] (at 50.0 µM) it was 87.7% (active).
Turning to `O=C(c1ccccc1)c1ccc(O)cc1O`, the growth inhibition was -5% in test [1] (setting [7]); 49% in test [1] (setting [8]); 85% (active) in test [1] (at 50.0 µM); -10% in test [2] (setting [7]); 24% in test [2] (setting [8]); 84.5% (active) in test [2] (at 50.0 µM). Further, the growth inhibition in test [3] (setting [7]) is -5%; in test [3] (setting [8]), 15%; in test [3] (at 50.0 µM), 88.5% (active); in test [4] (setting [7]), -4%; in test [4] (setting [8]), 2%; in test [4] (at 50.0 µM), 26.4%. For the same compound, the growth inhibition in test [5] (setting [7]) is -26%; in test [5] (setting [8]), -17%; in test [5] (at 50.0 µM), 58.9%; in test [6] (setting [7]), -9%; in test [6] (setting [8]), 12%; in test [6] (at 50.0 µM), 72.1% (active).
`O=C(Nc1ccc(Cl)cc1)Nc1cc(Cl)ccc1O`: the growth inhibition in test [1] (setting [7]) was -2%; in test [1] (setting [8]), 22%; in test [1] (at 50.0 µM), 93% (active); in test [2] (setting [7]), 0%; in test [2] (setting [8]), 35%; in test [2] (at 50.0 µM), 96.2% (active). The growth inhibition in test [3] (setting [7]) is -1%; in test [3] (setting [8]), 28%; in test [3] (at 50.0 µM) it was 90.3% (active); in test [4] (setting [7]) it was -8%; in test [4] (setting [8]) it was 27%; in test [4] (at 50.0 µM) it was 94% (active). Moreover, the growth inhibition in test [5] (setting [7]) is -4%; in test [5] (setting [8]) it was 19%; in test [5] (at 50.0 µM), 96.5% (active); in test [6] (setting [7]), -3%; in test [6] (setting [8]), 30%; in test [6] (at 50.0 µM), 97.5% (active).
Consider `Nc1ccc(S(=O)(=O)C23CC4CC(CC(C4)C2)C3)cc1`, for which the growth inhibition in test [1] (setting [7]) is -2%; in test [1] (setting [8]), 96% (active); in test [1] (at 50.0 µM), 97.9% (active); in test [2] (setting [7]), -16%; in test [2] (setting [8]), 98% (active); in test [2] (at 50.0 µM), 98.8% (active). The growth inhibition in test [3] (setting [7]) was -3%; in test [3] (setting [8]), 98% (active); in test [3] (at 50.0 µM) it was 97.7% (active); in test [4] (setting [7]), 1%; in test [4] (setting [8]) it was 93% (active); in test [4] (at 50.0 µM), 93.5% (active). In addition, the growth inhibition is 64% in test [5] (setting [7]); 98% (active) in test [5] (setting [8]); 95.8% (active) in test [5] (at 50.0 µM); 13% in test [6] (setting [7]); 98% (active) in test [6] (setting [8]); 97.5% (active) in test [6] (at 50.0 µM).
Consider `CCCCCCC(=O)CCCCCC/C=C\CC1OC(=O)C(N)(CO)C1O` (configuration not stated), for which the growth inhibition was 34% in test [1] (setting [7]); 98% (active) in test [1] (setting [8]); 91.5% (active) in test [1] (at 50.0 µM); 45% in test [2] (setting [7]); 99% (active) in test [2] (setting [8]); 93.5% (active) in test [2] (at 50.0 µM). Besides, the growth inhibition in test [3] (setting [7]) is 43%; in test [3] (setting [8]), 98% (active); in test [3] (at 50.0 µM), 93.2% (active); in test [4] (setting [7]), 55%; in test [4] (setting [8]), 98% (active); in test [4] (at 50.0 µM) it was 90% (active). For the same compound, the growth inhibition in test [5] (setting [7]) was 80% (active); in test [5] (setting [8]), 98% (active); in test [5] (at 50.0 µM), 91% (active); in test [6] (setting [7]), 58%; in test [6] (setting [8]), 98% (active); in test [6] (at 50.0 µM), 91.5% (active).
As for `C=CC(=O)NC(C)C`, the growth inhibition in test [1] (setting [7]) was 1%; in test [1] (setting [8]), 6%; in test [1] (at 50.0 µM), 74.7% (active); in test [2] (setting [7]), 0%; in test [2] (setting [8]), 2%; in test [2] (at 50.0 µM), -3.7%. Further, the growth inhibition in test [3] (setting [7]) was 1%; in test [3] (setting [8]) it was 4%; in test [3] (at 50.0 µM), 19.4%; in test [4] (setting [7]) it was -1%; in test [4] (setting [8]), 1%; in test [4] (at 50.0 µM) it was 16.7%. Moreover, the growth inhibition is -2% in test [5] (setting [7]); -4% in test [5] (setting [8]); 5.8% in test [5] (at 50.0 µM); 0% in test [6] (setting [7]); 9% in test [6] (setting [8]); 40.3% in test [6] (at 50.0 µM).
As for `CO[C@H]1CC[C@@]2(C)C(=CC[C@H]3[C@@H]4C[C@H](OC(C)=O)C[C@@]4(C)CC[C@@H]32)C1`, the growth inhibition in test [1] (setting [7]) was 4%; in test [1] (setting [8]), 43%; in test [1] (at 50.0 µM), 26.4%; in test [2] (setting [7]), 2%; in test [2] (setting [8]), 26%; in test [2] (at 50.0 µM) it was 17.8%. The growth inhibition in test [3] (setting [7]) was 1%; in test [3] (setting [8]) it was 24%; in test [3] (at 50.0 µM), 38.3%; in test [4] (setting [7]) it was 2%; in test [4] (setting [8]) it was 28%; in test [4] (at 50.0 µM), 86.7% (active). Further, the growth inhibition was 1% in test [5] (setting [7]); 19% in test [5] (setting [8]); 13.3% in test [5] (at 50.0 µM); 0% in test [6] (setting [7]); 23% in test [6] (setting [8]); 34.9% in test [6] (at 50.0 µM).
`O=C(CC(O)(CC(=O)OCc1ccccc1)C(=O)OCc1ccccc1)OCc1ccccc1`: the growth inhibition in test [1] (setting [7]) is -3%; in test [1] (setting [8]), -23%; in test [1] (at 50.0 µM), 99.2% (active); in test [2] (setting [7]), -2%; in test [2] (setting [8]), -27%; in test [2] (at 50.0 µM), 99.5% (active). Moreover, the growth inhibition in test [3] (setting [7]) is -4%; in test [3] (setting [8]), -22%; in test [3] (at 50.0 µM), 99.1% (active); in test [4] (setting [7]), 11%; in test [4] (setting [8]), -10%; in test [4] (at 50.0 µM), 98.2% (active). The growth inhibition in test [5] (setting [7]) was -1%; in test [5] (setting [8]), -34%; in test [5] (at 50.0 µM), 99.4% (active); in test [6] (setting [7]) it was 3%; in test [6] (setting [8]), -9%; in test [6] (at 50.0 µM), 99% (active).
